# Values joined by “and” are separate entries in the source; they are usually repeats but may differ in a detail not shown here. Identical values can stand only once. Records with an inconclusive call do not appear. Entries that show only a call come without a potency. Active and inactive are the calls of the source. Unless noted, calls come from the whole dose curve; as a rule, active = well fitted curve in the direction sought with a large enough effect; inconclusive = small, poorly fitted or top-dose-only effect, or another doubt; inactive = no such curve, though single readings can be large; an effect the other way counts as inactive or inconclusive.
# Columns and labels:
# AA1029 = experiment: qHTS profiling for inhibitors of Plasmodium falciparum proliferation (AID 504749); note: nearly all actives have a fitted effect of over 60% in size; note: potency is the fitted concentration of half-maximal effect; conditions: P. falciparum in erythrocytes, SYBR Green DNA, 72 h; series mostly up to 28.7 µM
# Method in brief: (§1)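 Infected RBCs, 0.3% parasitemia/2.5% Hct final; cpd 72 h, 37 C, 5% CO2; lysis buffer with saponin/triton/SYBR Green I, o/n RT dark; FI 485/535; norm. to artemisinin (0.29 uM) and DMSO.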
# AS120 = experiment: as above; conditions: P. falciparum in erythrocytes, SYBR Green DNA, 72 h; series mostly up to 28.7 µM
# Method in brief: as §1
# ATS189 = experiment: as above; conditions: P. falciparum in erythrocytes, SYBR Green DNA, 72 h; series mostly up to 28.7 µM
# Method in brief: as §1
# ATS95 = experiment: as above; conditions: P. falciparum in erythrocytes, SYBR Green DNA, 72 h; series mostly up to 28.7 µM
# Method in brief: as §1
# CP238 = experiment: as above; conditions: P. falciparum in erythrocytes, SYBR Green DNA, 72 h; series mostly up to 28.7 µM
# Method in brief: as §1
# CP247 = experiment: as above; conditions: P. falciparum in erythrocytes, SYBR Green DNA, 72 h; series mostly up to 28.7 µM
# Method in brief: as §1
# CP262 = experiment: as above; conditions: P. falciparum in erythrocytes, SYBR Green DNA, 72 h; series mostly up to 28.7 µM
# Method in brief: as §1
# CP265 = experiment: as above; conditions: P. falciparum in erythrocytes, SYBR Green DNA, 72 h; series mostly up to 28.7 µM
# Method in brief: as §1
# CP286 = experiment: as above; conditions: P. falciparum in erythrocytes, SYBR Green DNA, 72 h; series mostly up to 28.7 µM
# Method in brief: as §1
# PAD = experiment: as above; conditions: P. falciparum in erythrocytes, SYBR Green DNA, 72 h; series mostly up to 28.7 µM
# Method in brief: as §1
# PC15 = experiment: as above; conditions: P. falciparum in erythrocytes, SYBR Green DNA, 72 h; series mostly up to 28.7 µM
# Method in brief: as §1
# TAB165 = experiment: as above; conditions: P. falciparum in erythrocytes, SYBR Green DNA, 72 h; series mostly up to 28.7 µM
# Method in brief: as §1
# [1] = Cell Viability - LYMP2-023 (AID 975);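 note: cells exposed to compound for 24 hours at 37 °C; nearly all actives have a fitted effect of over 55% in size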; note: potency is the fitted concentration of half-maximal effect
# Method in brief: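 LYMP2-023 human lymphoblastoid cells, 2500/well, preincubated 5 hr at 37 C, then compound-treated 24 hr at 37 C in complete medium. CellTiter-Glo luminescence (ATP) after 30 min at room temperature; AC50 from Hill-equation fits; tetraoctylammonium bromide positive control.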
# [2] = target: Bile acid receptor (Homo sapiens) (UniProt Q96RI1); experiment: qHTS assay for small molecule antagonists of farnesoid X receptor signaling (AID 588526; calls by dose curve)
# Bile acid receptor (Homo sapiens), sequence (Q96RI1 whole entry, looked up): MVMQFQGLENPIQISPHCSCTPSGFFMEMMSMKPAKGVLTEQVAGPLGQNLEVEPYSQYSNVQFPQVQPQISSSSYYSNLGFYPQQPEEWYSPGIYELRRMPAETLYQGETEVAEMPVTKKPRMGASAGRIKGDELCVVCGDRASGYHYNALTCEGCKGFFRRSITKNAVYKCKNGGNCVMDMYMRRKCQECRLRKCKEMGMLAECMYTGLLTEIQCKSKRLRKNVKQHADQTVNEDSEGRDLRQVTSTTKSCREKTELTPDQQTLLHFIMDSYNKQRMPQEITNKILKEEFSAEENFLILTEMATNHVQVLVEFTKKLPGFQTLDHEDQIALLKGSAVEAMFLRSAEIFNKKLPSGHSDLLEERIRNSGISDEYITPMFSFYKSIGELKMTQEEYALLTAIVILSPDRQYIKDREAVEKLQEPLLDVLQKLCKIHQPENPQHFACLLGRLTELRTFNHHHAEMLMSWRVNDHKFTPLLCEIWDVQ
# Method in brief: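 Beta-lactamase reporter antagonist mode: HEK293T FXR-UAS-bla cells, titrated compound, CDCA stimulation, 16 h 37 C, CCF4 dye 2 h RT. Data normalized to CDCA 50 uM and DMSO; Hill-fit IC50.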
# [3] = target: Glucocorticoid receptor (Homo sapiens) (UniProt P04150); experiment: qHTS assay for small molecule agonists of glucocorticoid receptor signaling (AID 588532; active = well fitted curve in the direction sought with a large enough effect in the signal ratio, with a control signal flat; the % refers to the signal ratio); conditions: HeLa MMTV-bla, beta-lactamase ratio, agonist, 18 h; stronger effect = higher value; percent of dexamethasone control, DMSO zero
# Glucocorticoid receptor (Homo sapiens), sequence (P04150 whole entry, looked up): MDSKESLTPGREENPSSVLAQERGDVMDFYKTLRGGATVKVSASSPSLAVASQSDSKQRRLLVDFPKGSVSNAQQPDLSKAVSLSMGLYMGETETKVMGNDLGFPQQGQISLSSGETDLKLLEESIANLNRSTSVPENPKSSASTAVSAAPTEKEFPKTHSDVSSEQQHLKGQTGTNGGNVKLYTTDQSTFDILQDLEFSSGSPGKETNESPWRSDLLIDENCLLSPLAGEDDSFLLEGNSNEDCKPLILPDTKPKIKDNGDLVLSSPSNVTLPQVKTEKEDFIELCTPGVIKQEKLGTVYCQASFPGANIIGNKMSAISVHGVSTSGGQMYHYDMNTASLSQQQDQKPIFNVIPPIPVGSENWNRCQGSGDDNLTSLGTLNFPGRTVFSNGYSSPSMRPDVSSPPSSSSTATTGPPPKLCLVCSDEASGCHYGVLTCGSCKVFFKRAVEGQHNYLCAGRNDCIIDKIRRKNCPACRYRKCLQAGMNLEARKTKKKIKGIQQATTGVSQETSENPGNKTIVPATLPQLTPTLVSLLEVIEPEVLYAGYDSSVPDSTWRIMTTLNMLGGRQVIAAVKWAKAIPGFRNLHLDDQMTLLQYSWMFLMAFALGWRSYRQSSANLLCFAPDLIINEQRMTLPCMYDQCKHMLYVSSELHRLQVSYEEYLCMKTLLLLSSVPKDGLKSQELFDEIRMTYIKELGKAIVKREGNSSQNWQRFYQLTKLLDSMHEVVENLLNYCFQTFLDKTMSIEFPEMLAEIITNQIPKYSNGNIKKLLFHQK
# Method in brief: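 Using MMTV-bla HeLa cells in medium with 1% stripped FBS and 25 mM HEPES, compounds were titrated and incubated overnight-length (18 h). Beta-lactamase cleavage of CCF4 was quantified by dual-emission fluorescence.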
# [4] = target: Glucocorticoid receptor (Homo sapiens) (UniProt P04150); experiment: qHTS assay for small molecule antagonists of glucocorticoid receptor signaling (AID 588533; active = well fitted inhibition curve with a large enough effect in the signal ratio, with a control signal flat, not every such curve was filed as active; the % refers to the signal ratio;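 note: cells stimulated with 2 nM dexamethasone as agonist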; note: potency is the fitted concentration of half-maximal effect)
# Method in brief: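 Antagonist-mode qHTS: compound titrations added to GRE-bla HeLa cells, then dexamethasone 2 nM final; 18 h, 37 C. CCF4 FRET fluorescence normalized to dexamethasone and DMSO; IC50 from Hill fit.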
# [5] = qHTS assay for small molecule activators of the nuclear factor-kappa B (NF-kB) signaling pathway (AID 651749; active = well fitted activation curve with a large enough effect in the signal ratio; the % refers to the signal ratio); conditions: NF-kB-bla ME-180 cells, beta-lactamase FRET ratio, 16 h; stronger effect = higher value
# Method in brief: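 Readout: beta-lactamase reporter driven by an NF-kB response element, detected fluorescently as loss of FRET. Cells were the ME-180 line, treated 16 hr at 37C with pin-transferred compound.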
# [6] = qHTS assay for small molecule antagonists of peroxisome proliferator-activated receptor delta signaling (AID 588535; active = well fitted inhibition curve with a large enough effect in the signal ratio, with a control signal flat, not every such curve was filed as active; the % refers to the signal ratio;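 for max response: cells co-treated with a PPAR-delta agonist as stimulator during compound exposure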); conditions: HEK293T PPARd-UAS-bla, beta-lactamase FRET ratio, 18 h; 460 nm channel
# Method in brief: (§2)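 HEK293T PPAR-delta-UAS-bla cells, 4000/well, 2% charcoal/dextran FBS; 5 h 37 C; cpd titration; 18 h 37 C; CCF4 2 h RT; FI 460/530 nm; Hill fit → IC50, efficacy.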
# [7] = target: Peroxisome proliferator-activated receptor delta (Homo sapiens) (UniProt Q03181); experiment: as above
# Peroxisome proliferator-activated receptor delta (Homo sapiens), sequence (Q03181 whole entry, looked up): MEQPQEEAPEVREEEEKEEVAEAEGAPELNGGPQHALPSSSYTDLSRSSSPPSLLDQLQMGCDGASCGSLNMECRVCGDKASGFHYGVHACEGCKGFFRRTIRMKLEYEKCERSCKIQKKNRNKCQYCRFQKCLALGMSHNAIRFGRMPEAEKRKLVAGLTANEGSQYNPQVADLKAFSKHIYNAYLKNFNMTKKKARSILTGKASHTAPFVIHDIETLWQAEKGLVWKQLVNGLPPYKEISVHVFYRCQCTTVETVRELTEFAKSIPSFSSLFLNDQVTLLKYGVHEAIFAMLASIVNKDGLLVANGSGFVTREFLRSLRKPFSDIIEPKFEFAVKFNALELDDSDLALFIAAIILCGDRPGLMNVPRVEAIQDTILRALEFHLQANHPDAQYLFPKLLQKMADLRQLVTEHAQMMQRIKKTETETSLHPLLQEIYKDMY
# Method in brief: as §2
# [8] = target: Phospholipid hydroperoxide glutathione peroxidase GPX4 (Homo sapiens) (UniProt P36969); experiment: Primary qHTS Assay for Inhibitors of Recombinant Selenoprotein Glutathione Peroxidase 4 (GPX4) (AID 1845192); note: nearly all actives have a fitted effect of over 65% in size; note: potency is the fitted concentration of half-maximal effect
# Phospholipid hydroperoxide glutathione peroxidase GPX4 (Homo sapiens), sequence (P36969 whole entry, looked up): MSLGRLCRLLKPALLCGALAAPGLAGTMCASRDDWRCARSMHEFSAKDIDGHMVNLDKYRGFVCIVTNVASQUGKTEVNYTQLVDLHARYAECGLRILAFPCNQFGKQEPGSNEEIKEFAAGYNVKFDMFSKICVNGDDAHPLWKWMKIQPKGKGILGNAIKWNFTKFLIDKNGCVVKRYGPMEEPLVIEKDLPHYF
# Method in brief: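 NADPH consumption, followed by fluorescence at 340/450 nm between 0 and 15 min, reports GPX4 activity via coupled glutathione reductase (100 nM). Enzyme 200 nM was pre-exposed to compound 30 min; 0.5 mM cumene hydroperoxide and 1 mM GSH served as substrates.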
smiles,measurement,setting,value
CO/N=C(/C(=O)N[C@@H]1C(=O)N2C(C(=O)O)=CCS[C@H]12)c1csc(N)n1,Potency,AA1029,inactive
same,Potency,AS120,inactive
same,Potency,ATS189,inactive
same,Potency,ATS95,inactive
same,Potency,CP238,inactive
same,Potency,CP247,inactive
same,Potency,CP262,inactive
same,Potency,CP265,inactive
same,Potency,CP286,inactive
same,Potency,PAD,inactive
same,Potency,PC15,inactive
same,Potency,TAB165,inactive
c1ccccc1,Potency,[1],inactive
same,outcome,[2],inactive
same,activation,[3],-2.25% (inactive) [middle of 4 runs]
same,Potency,[4],inactive
same,activation,[5],-0.601% (inactive) [middle of 4 runs]
COC(=O)c1ccc(C=O)cc1,Potency,[1],inactive
same,outcome,[2],inactive
same,activation,[3],8.1% (inactive) and -8.49% (inactive)
same,Potency,[4],inactive
same,max response,[6],6.11% and 19.8%
same,Potency,[7],inactive
same,activation,[5],-1.54% (inactive)
CCc1cc2c(cc1CC)CC(NC[C@H](O)c1ccc(O)c3[nH]c(=O)ccc13)C2,Potency,[8],10 µM (active)
COCC(=O)O,activation,[3],1.9% (inactive) and -4.38% (inactive)
same,Potency,[4],inactive
same,max response,[6],5.18% and 13.7%
same,Potency,[7],inactive
same,activation,[5],0.0746% (inactive) and -0.444% (inactive)
CC(C)(C)NC(=O)[C@@H]1C[C@@H]2CCCC[C@H]2CN1C[C@@H](O)[C@H](Cc1ccccc1)NC(=O)[C@H](CC(N)=O)NC(=O)c1ccc2ccccc2n1,Potency,[8],inactive
C/C=C\c1ccc(OC)cc1,outcome,[2],inactive
same,max response,[6],-7.78%
same,Potency,[7],inactive
same,activation,[5],-0.604% (inactive)
same,Potency,AA1029,inactive
same,Potency,AS120,inactive
same,Potency,ATS189,inactive
same,Potency,ATS95,inactive
same,Potency,CP238,inactive
same,Potency,CP247,inactive
same,Potency,CP262,inactive
same,Potency,CP265,inactive
same,Potency,CP286,inactive
same,Potency,PAD,inactive
same,Potency,PC15,inactive
same,Potency,TAB165,inactive
Cc1ccc([N+](=O)[O-])cc1N,Potency,[1],inactive
same,outcome,[2],inactive
same,max response,[6],18.4% and -6.91%
same,Potency,[7],inactive
COC(=O)c1ccc(C)cc1,Potency,[1],inactive
same,outcome,[2],inactive
same,activation,[3],-15.8% (inactive)
same,Potency,[4],inactive
same,max response,[6],-3.36% and -19.7%
same,Potency,[7],inactive
CC(C)(CO)C(O)C(=O)NCCCC(=O)O (centres undefined),Potency,AA1029,inactive
same,Potency,AS120,0.0071 µM (active)
same,Potency,ATS189,2.82 µM (active)
same,Potency,ATS95,inactive
same,Potency,CP238,17.8 µM (active)
same,Potency,CP247,0.0112 µM (active)
same,Potency,CP262,inactive
same,Potency,CP265,0.0141 µM (active)
same,Potency,CP286,10 µM (active)
same,Potency,PAD,inactive
same,Potency,PC15,inactive
same,Potency,TAB165,0.0398 µM (active)
CO[C@H]1/C=C\O[C@@]2(C)Oc3c(C)c(O)c4c(O)c(c(/C=N/N5CCN(C6CCCC6)CC5)c(O)c4c3C2=O)NC(=O)/C(C)=C\C=C/[C@H](C)[C@H](O)[C@@H](C)[C@@H](O)[C@@H](C)[C@H](OC(C)=O)[C@@H]1C,Potency,[8],10 µM (active)
Cc1cc2nc3c(=O)[nH]c(=O)nc-3n(C[C@@H](O)[C@@H](O)[C@@H](O)COP(=O)(O)O)c2cc1C,Potency,[8],2.55 µM (active)
CC(=O)OCC1=C(C(=O)O)N2C(=O)[C@@H](NC(=O)CC#N)[C@H]2SC1,Potency,[8],inactive
CCCCCCCCCC(=O)OCCN1CCN(CC/C=C2/c3ccccc3Sc3ccc(Cl)cc32)CC1,Potency,[8],2.24 µM (active)
COc1c2ccoc2cc2oc(=O)ccc12,activation,[3],3.88% (inactive)
CC1(C)CC(N=C=O)CC(C)(CN=C=O)C1 (centres undefined),outcome,[2],inactive
same,activation,[5],-0.293% (inactive) and -0.0815% (inactive)
CN1CC[C@H](CN2c3ccccc3Sc3ccccc32)C1,Potency,[8],inactive
same,Potency,AA1029,5.01 µM (active)
same,Potency,AS120,12.6 µM (active)
same,Potency,ATS189,11.2 µM (active)
same,Potency,ATS95,12.6 µM (active)
same,Potency,CP238,8.91 µM (active)
same,Potency,CP247,7.94 µM (active)
same,Potency,CP262,inactive
same,Potency,CP265,11.2 µM (active)
same,Potency,CP286,12.6 µM (active)
same,Potency,PAD,8.91 µM (active)
same,Potency,PC15,11.2 µM (active)
same,Potency,TAB165,12.6 µM (active)
NC1=NC(S)C2N=CN=C2N1 (centres undefined),Potency,[1],10 µM (active)
same,activation,[3],-9.94% (inactive)
same,Potency,[4],7.08 µM (active)
same,activation,[5],0.298% (inactive)
same,Potency,AA1029,inactive
same,Potency,AS120,inactive
same,Potency,ATS189,inactive
same,Potency,ATS95,inactive
same,Potency,CP238,inactive
same,Potency,CP247,inactive
same,Potency,CP262,inactive
same,Potency,CP265,inactive
same,Potency,CP286,inactive
same,Potency,PAD,inactive
same,Potency,PC15,inactive
same,Potency,TAB165,inactive
C=CCOC(=O)c1ccccc1C(=O)OCC=C,Potency,[1],inactive
same,outcome,[2],inactive
same,activation,[5],-0.29% (inactive) and -0.27% (inactive)
S=C1NC=NC2N=CNC12 (centres undefined),activation,[5],1.89% (inactive)
same,Potency,AA1029,inactive
same,Potency,AS120,inactive
same,Potency,ATS189,inactive
same,Potency,ATS95,inactive
same,Potency,CP238,inactive
same,Potency,CP247,inactive
same,Potency,CP262,inactive
same,Potency,CP265,inactive
same,Potency,CP286,inactive
same,Potency,PAD,inactive
same,Potency,PC15,inactive
same,Potency,TAB165,inactive
C[C@@H](O)[C@H]1C(=O)N2C(C(=O)O)=C(S[C@@H]3CN[C@H](C(=O)Nc4cccc(C(=O)O)c4)C3)[C@H](C)[C@H]12,Potency,[8],inactive
O=C1c2ccccc2C(=O)C1c1ccc2ccccc2n1,activation,[3],-2.81% (inactive) and -4.97% (inactive)
same,Potency,[4],inactive
same,activation,[5],-1.78% (inactive) and 4.34% (inactive)
Cc1ccc([N+](=O)[O-])c(C)c1,Potency,[1],inactive
same,outcome,[2],inactive
same,activation,[3],-4.65% (inactive) and 0.746% (inactive)
same,Potency,[4],inactive
same,max response,[6],-27.9% and -14.4%
same,Potency,[7],inactive
CCCCCCCCCCCCCCC1CO1 (centres undefined),activation,[3],1.74% (inactive) and -2.57% (inactive)
same,Potency,[4],inactive
same,max response,[6],14.3%
same,Potency,[7],inactive
Cc1cnc(C(=O)N[C@H]2CCCCC/C=C/[C@@H]3C[C@@]3(C(=O)NS(=O)(=O)C3CC3)NC(=O)[C@@H]3C[C@@H](Oc4nc5ccccc5c5ccccc45)CN3C2=O)cn1,Potency,[8],3.98 µM (active)
CN(C)CCCCCCN(C)C,Potency,[1],inactive
same,outcome,[2],inactive
same,Potency,[4],inactive
same,max response,[6],53.3%
same,Potency,[7],inactive
same,Potency,AA1029,inactive
same,Potency,AS120,inactive
same,Potency,ATS189,inactive
same,Potency,ATS95,inactive
same,Potency,CP238,inactive
same,Potency,CP247,inactive
same,Potency,CP262,inactive
same,Potency,CP265,inactive
same,Potency,CP286,inactive
same,Potency,PAD,inactive
same,Potency,PC15,inactive
same,Potency,TAB165,inactive
O=C(O)CC(C(=O)O)C(CC(=O)O)C(=O)O (centres undefined),Potency,[1],inactive
same,outcome,[2],inactive
same,activation,[3],-3.1% (inactive) and -3.88% (inactive)
same,Potency,[4],inactive
same,max response,[6],5.81%
same,Potency,[7],inactive
same,activation,[5],-0.643% (inactive) and 0.457% (inactive)
C1OCOCO1,Potency,[1],inactive
same,outcome,[2],inactive
same,activation,[3],3.41% (inactive)
same,Potency,[4],inactive
same,max response,[6],2.46%
same,Potency,[7],inactive
same,activation,[5],-1.91% (inactive)
same,Potency,AA1029,inactive
same,Potency,AS120,inactive
same,Potency,ATS189,inactive
same,Potency,ATS95,inactive
same,Potency,CP238,inactive
same,Potency,CP247,inactive
same,Potency,CP262,inactive
same,Potency,CP265,inactive
same,Potency,CP286,inactive
same,Potency,PAD,inactive
same,Potency,PC15,inactive
same,Potency,TAB165,inactive

# Reference: PubChem BioAssay (NCATS)
